# What was measured:
# Assay in all cases: DAPPL (digital affinity profiling via proximity ligation, sequencing); 10 mM Tris-HCl pH 7.5, 50 mM NaCl, 1 mM DTT, 4% glycerol, room temperature, 30 min; GST-TFs on glutathione beads, 16-mer random dsDNA library, 0.1% formaldehyde crosslink after washing; high values mean tight binding
# Conditions in all cases: protein: recombinant; tags: N-terminal GST; dsDNA, one strand shown
# ETV1 = ETV1 (Homo sapiens, UniProt P50549 1-477)
# In short: (§1)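 Beads coated with glutathione captured GST-fused human transcription factors that had been expressed in yeast, and the factors were then given DNA barcodes and pooled with a tag-only sample. The pools were incubated with 200 nmole of a random double-stranded 16-mer DNA library in Tris/NaCl/DTT/glycerol buffer for 30 min at room temperature, washed, crosslinked with 0.1% formaldehyde and proximity-ligated with BsaI/T4 ligase at 37 °C for 1 h. PCR amplification and Illumina NextSeq500 sequencing came last. Binding signal is each hexamer's read frequency for a factor divided by its frequency for the tag-only sample.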
# ERF = molecular target: T1, ERF (Homo sapiens, UniProt P50548 1-548)
# T1 sequence: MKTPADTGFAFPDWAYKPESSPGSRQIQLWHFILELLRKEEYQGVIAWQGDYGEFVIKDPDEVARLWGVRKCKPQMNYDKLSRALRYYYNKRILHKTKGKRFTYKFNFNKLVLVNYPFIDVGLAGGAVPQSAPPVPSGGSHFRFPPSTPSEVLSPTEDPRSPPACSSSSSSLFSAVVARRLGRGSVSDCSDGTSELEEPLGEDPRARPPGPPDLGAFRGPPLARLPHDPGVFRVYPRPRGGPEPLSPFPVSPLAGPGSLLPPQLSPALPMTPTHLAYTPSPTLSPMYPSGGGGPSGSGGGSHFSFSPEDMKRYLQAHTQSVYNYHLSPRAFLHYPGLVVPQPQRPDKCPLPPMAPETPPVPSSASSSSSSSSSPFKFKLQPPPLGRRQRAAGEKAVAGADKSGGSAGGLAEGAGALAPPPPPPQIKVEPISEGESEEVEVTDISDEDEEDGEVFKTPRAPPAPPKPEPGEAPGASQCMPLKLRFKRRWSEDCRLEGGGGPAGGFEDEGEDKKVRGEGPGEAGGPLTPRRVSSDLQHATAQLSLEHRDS
# In short: as §1
# ETV3L = molecular target: T2, ETV3L (Homo sapiens, UniProt Q6ZN32 1-361)
# T2 sequence: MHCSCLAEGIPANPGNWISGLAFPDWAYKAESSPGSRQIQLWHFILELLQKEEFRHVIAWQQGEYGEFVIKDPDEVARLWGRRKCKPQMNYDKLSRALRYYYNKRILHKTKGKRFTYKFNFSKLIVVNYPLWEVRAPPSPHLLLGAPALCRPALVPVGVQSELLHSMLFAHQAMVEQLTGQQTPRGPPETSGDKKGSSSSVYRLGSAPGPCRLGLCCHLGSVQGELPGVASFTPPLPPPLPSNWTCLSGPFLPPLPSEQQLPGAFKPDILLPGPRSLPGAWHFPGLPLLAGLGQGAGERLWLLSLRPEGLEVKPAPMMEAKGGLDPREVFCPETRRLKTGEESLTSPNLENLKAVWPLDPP
# In short: as §1
# ETS2 = molecular target: T3, ETS2 (Homo sapiens, UniProt P15036 1-469)
# T3 sequence: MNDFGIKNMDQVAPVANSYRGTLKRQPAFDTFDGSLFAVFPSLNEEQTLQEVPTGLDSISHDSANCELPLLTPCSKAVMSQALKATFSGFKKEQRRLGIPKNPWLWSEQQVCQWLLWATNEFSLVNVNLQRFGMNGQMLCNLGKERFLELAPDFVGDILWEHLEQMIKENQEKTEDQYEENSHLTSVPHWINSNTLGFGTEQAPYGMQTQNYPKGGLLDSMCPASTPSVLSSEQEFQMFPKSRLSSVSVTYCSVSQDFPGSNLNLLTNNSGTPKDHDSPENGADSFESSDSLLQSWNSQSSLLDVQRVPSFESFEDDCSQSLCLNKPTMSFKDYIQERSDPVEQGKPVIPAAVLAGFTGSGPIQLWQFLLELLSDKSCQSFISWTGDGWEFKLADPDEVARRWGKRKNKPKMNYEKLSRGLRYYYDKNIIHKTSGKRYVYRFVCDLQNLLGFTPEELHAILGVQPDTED
# In short: as §1
# SPDEF = molecular target: T4, SPDEF (Homo sapiens, UniProt O95238 1-335)
# T4 sequence: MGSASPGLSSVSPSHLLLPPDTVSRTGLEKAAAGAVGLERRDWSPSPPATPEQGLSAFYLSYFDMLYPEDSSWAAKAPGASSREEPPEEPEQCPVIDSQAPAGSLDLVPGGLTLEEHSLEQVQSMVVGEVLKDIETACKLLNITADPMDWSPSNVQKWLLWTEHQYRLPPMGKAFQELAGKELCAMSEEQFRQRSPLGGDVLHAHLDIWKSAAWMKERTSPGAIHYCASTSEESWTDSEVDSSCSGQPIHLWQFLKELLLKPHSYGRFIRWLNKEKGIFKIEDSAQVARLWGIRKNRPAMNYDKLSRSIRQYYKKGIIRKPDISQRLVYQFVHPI
# In short: as §1
# ETV7 = molecular target: T5, ETV7 (Homo sapiens, UniProt Q9Y603 1-341)
# T5 sequence: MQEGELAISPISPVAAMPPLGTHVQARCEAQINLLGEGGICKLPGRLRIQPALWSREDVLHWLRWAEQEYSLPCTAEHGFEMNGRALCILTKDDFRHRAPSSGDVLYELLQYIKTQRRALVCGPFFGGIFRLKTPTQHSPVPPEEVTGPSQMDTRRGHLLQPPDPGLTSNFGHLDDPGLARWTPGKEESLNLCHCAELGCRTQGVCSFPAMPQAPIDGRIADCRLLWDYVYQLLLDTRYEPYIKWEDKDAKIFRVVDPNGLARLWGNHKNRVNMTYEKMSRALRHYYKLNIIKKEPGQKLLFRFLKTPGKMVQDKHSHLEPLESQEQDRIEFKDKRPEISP
# In short: as §1
# ELF5 = molecular target: T6, ELF5 (Homo sapiens, UniProt Q9UKW6-2 1-255)
# T6 sequence: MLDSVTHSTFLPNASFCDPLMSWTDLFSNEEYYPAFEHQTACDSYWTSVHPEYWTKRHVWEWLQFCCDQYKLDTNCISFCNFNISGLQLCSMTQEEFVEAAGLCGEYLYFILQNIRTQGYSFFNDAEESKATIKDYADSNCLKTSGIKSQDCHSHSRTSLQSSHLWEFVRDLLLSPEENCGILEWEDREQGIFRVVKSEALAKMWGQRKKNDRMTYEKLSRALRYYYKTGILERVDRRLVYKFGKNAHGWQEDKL
# In short: as §1
# ETV3 = molecular target: T7, ETV3 (Homo sapiens, UniProt P41162-2 1-143)
# T7 sequence: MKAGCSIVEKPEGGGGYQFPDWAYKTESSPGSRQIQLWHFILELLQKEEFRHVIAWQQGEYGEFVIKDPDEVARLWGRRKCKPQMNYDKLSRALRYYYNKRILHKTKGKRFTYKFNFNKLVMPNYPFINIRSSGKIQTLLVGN
# In short: as §1
# ETV6 = ETV6 (Homo sapiens, UniProt P41212 1-452)
# Chain of ETV6 (P41212 whole entry): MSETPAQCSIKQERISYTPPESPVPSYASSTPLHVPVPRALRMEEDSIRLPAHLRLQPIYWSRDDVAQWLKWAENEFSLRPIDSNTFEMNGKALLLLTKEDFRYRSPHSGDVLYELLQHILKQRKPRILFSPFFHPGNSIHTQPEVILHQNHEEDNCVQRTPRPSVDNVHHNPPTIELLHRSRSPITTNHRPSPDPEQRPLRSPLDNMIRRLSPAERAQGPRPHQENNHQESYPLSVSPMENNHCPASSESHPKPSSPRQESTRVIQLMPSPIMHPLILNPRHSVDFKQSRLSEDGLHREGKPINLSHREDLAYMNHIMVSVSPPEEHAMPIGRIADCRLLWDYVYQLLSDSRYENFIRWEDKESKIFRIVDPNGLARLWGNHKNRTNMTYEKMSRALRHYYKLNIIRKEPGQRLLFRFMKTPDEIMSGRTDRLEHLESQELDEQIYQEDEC
# In short: as §1
# Chain of ETV1 (P50549 whole entry, the tested form may be a part): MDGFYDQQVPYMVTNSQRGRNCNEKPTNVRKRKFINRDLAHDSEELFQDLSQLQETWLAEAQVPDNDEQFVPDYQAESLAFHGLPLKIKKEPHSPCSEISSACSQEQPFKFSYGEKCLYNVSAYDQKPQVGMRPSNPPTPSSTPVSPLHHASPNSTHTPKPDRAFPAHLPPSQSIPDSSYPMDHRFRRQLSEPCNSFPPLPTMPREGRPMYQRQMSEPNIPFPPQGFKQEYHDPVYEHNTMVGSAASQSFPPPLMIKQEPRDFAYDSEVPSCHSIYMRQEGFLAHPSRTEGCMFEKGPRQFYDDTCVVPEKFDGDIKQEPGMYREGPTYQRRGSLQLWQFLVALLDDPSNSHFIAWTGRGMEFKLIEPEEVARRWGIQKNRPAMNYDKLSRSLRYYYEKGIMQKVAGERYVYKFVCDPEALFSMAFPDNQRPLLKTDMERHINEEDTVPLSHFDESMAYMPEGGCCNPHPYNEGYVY
sequence,measurement,setting,value
ACGTTT,binding signal,ETV1,"1.22 fold enrichment (6-mer frequency, TF over GST control)"
same,binding signal,ERF,"1.18 fold enrichment (6-mer frequency, TF over GST control)"
same,binding signal,ETV3L,"1.13 fold enrichment (6-mer frequency, TF over GST control)"
same,binding signal,ETS2,"1.2 fold enrichment (6-mer frequency, TF over GST control)"
same,binding signal,SPDEF,"1.21 fold enrichment (6-mer frequency, TF over GST control)"
same,binding signal,ETV7,"1.33 fold enrichment (6-mer frequency, TF over GST control)"
same,binding signal,ELF5,"1.23 fold enrichment (6-mer frequency, TF over GST control)"
same,binding signal,ETV3,"1.1 fold enrichment (6-mer frequency, TF over GST control)"
same,binding signal,ETV6,"1.33 fold enrichment (6-mer frequency, TF over GST control)"
